Experimental data as given in the supplement of paper PMC10681739.

How the values were obtained:
ETS1 [1] = target: T1, ETS1 (UniProt P14921); test: ETS1 binding intensity (PBM fluorescence), ETS1 alone (arbitrary fluorescence units); higher = stronger binding; conditions: ETS1 concentration 1 nM; RUNX1 concentration 0 nM
T1 sequence: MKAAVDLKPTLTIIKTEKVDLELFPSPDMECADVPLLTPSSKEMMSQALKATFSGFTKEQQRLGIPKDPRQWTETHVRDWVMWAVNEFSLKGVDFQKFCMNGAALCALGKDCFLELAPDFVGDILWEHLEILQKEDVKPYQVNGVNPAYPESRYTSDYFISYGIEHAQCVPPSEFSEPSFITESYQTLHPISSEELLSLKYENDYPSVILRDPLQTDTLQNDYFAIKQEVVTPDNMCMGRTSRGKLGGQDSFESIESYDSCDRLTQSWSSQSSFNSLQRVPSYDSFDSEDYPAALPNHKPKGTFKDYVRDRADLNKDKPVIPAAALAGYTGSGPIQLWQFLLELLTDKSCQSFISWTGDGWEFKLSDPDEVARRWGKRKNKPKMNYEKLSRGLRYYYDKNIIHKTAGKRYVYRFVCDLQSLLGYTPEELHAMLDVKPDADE

RUNX1 = RUNX1 (UniProt Q01196); test: RUNX1 binding intensity (PBM fluorescence), RUNX1 alone (arbitrary fluorescence units); higher = stronger binding; conditions: RUNX1 concentration 2 nM; ETS1 concentration 0 nM
Procedure: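 Cooperative gcPBM on 36-bp genomic probes with neighbouring ETS1 and RUNX1 sites. Recombinant human RUNX1 (2 nM) was incubated alone or with ETS1 (25 nM) and detected with anti-RUNX1 antibody plus Alexa488 secondary. Values are medians over 4 replicate spots; the RUNX1+ETS1 data were normalised to the RUNX1-only data. The probes sit in constant array flanks that are not printed.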

ETS1 [2] = target: T1, ETS1; test: ETS1 binding intensity (PBM fluorescence) in presence of RUNX1, normalised to ETS1-only experiment (arbitrary fluorescence units); higher = stronger binding; conditions: ETS1 concentration 1 nM; RUNX1 concentration 25 nM
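For RUNX1 binding intensity (PBM fluorescence), RUNX1 alone in this document: Full-length recombinant human RUNX1 bound to double-stranded 36-bp genomic probes on a high-density microarray, scored as Alexa488 fluorescence per spot via anti-RUNX1 antibody, median of four replicate spots.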

RUNX1, sequence (Q01196 whole entry): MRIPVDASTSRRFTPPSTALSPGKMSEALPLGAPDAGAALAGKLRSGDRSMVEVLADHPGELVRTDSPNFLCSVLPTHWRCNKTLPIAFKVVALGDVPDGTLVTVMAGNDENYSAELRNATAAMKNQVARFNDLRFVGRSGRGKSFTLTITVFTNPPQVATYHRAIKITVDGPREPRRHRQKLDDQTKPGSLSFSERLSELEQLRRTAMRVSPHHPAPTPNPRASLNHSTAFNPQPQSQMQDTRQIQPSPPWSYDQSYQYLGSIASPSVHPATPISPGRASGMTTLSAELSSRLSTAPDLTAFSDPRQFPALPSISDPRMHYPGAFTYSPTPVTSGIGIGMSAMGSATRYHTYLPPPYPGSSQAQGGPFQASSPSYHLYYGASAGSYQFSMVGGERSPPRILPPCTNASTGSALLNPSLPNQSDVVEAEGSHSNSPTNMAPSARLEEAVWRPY

Sequence	ETS1 binding intensity (ETS1 [1])	RUNX1 binding intensity (RUNX1)	ETS1 binding intensity (ETS1 [2])
GGTTTCCGGGTGAAAAAAAAAAAAAAAACCACGCCA	461	906	529
AGGTACCAGGCCCGGAAACCACGGAAAGGGGAACTT	3050	862	5500
CCCCACATCCGGGGGCCGGGGCCGGGCTGTGGGCTT	524	739	516
CCGCCACCGGAAGCGCCCTCCTAATCCCCGCAGCGC	6290	978	6170
AAGCCCTAGAGGAAATTAGTACGTAACCACCTTCTG	540		844
CCCCTCCCTGCTTCCTGTGTGGTGAGGGGTGATCAG	2040	782	2040
ACTACAGGAGGAAACTACAGCCTAAACCACATGCAA	510	975	1010
CACTCCCCCATTCCGGCTGCAGGTTGAGGTTTGGAA	517		571
CTCTCCACCTCCTTCCGACCAGGACCGCACCCCCCC	986	1990	939
AGCTCTGCCAGGAAGTGAGAACCACAGGCCTCCCCT	1570	837	3140
CCATTCCCGGGCTTCCGCGGTGTCCCCACCCCCTAA	673		652
TGGCTTTGCAGAAGGAAGCTGTGGTTTCTGGTCTTC	620	869	3340
CACCTCACAGCCCGGATACAAACCGCCTACCCGCCC	780	1300	980
GATCTGTGCTCAGGATGTGGTGAGAGAATAAGGAAG	1210	753	2870
CACCTGCCTTGCTTCCTGCGGTGCAACCAGCGGGAG	444		520
AAGATGCCCCCTTCCGCTGGAAAGCGGTAATGCCCA	724		705
CGTGTGGGAGGCCGGAAGTTGCGGCTTCATTACTCG	20400	845	51000
GCCACTATTTCCTGCCTTCTGCGGCTGAGAGTCCCA	981	1220	997
TTCAATCACAGGAAACAGACGTCACCCACAGACCTA	1090	794	2200
ACCTTCCTTCCTGCCTCCCTTGTGGCTCCAGTCCAC	552		312
GCCCAATTCCCGAATCCGGTCTGCGGCGCGCTCGGG	583	768	507
GAGAAACAAACAGGATGTGGTCTCTGCCCTGGAGGA	7010	737	12000
GGTTGCCCCCTTCCTCTCTGTGGCACACACAGACCT	474		345

Sequence	ETS1 binding intensity (ETS1 [1])	RUNX1 binding intensity (RUNX1)	ETS1 binding intensity (ETS1 [2])
CTGCGCTTCCGCTTCACCCGGAGTACAGCGGTCCTG	842		713
AGCCCTCTGCAACTTCCCGGCCCCACAGCCCCACCC	678		575
AGTCTCGTTTCCTGTGCGCTGTGGCCACCTGGCAGC	1110	716	1050
CCGCCGACACACTTCCGGCGGCCACCACAGGGTATT	3140	795	3660
CTCCATCTGCCCGGAAAACCGCAGCCGCCCCAACCT	841	28600	3690
GTGGGGAGAGGCAGGAAACCGCTGCCGCCGACGGGG	3550	807	4730
CCCTCAGCGGAAGTGGAAGCTGTGGTTTCCAAAGGC	4750	916	17000
TATTTCCTGTGCACAGAAGCAGCTGGGCCGCAGAGT	557	697	680
GTTGAAATTGAGCTTCCGTTGGTGGTTAACCCTCTG	648	894	921
GGTACCAAGGGCAGAGGATGTGGTGAGGTGTGGAGG	940		3140
TGCCTCCTCGTCACAGGATGTGGTCGCTGCACCCTG	5200	788	16000
CGTTTCCTGTCTGGGACTGCGCCCACGCGGTCACGT	725	966	922
CTTCACTATGCATCCTGTACTGCAACCACACCAAAC	587	1350	793
GGCCGGAAGCGCTCTCGTTGGCCCTGCGGCGCTGGA	2120		2800
GCACCGTCCCAGCATCCGGACACCACAGCGGCCCTT	602		530
ATTGTAAATTTCCTTTAAACGTCCCCACCGCGCTCC	463		480
AATTGTCAATGGCAGGAAGCCACCACATGAAGAGAT	1290		1650
CTCTTCCTGCCTGTCCGTGGCTGGTGTGGTTTGCGT	457		616
TAGCAGGAAGCCGATTCGCCCTATATGCAACCACTT	549		570
GGAGCAACCGGCCGGATACCGCCACAGCCCTGGCAG	1720		1400
CTCAGAGCTGCGGAAACTACAACTCCCACAAGGCTG	738		633
GGTGTTAGTAGTCAAGGAAGTGGTCACCCTTGACAG	1010		2150
